Measured values published in PubChem BioAssay (EPA / NIEHS).
Calls of active or inactive are those of the source. How the source made its calls: active means hit-call score of the fitted dose curve at least 0.9, where 1 is the maximum; inactive means score below 0.9.

Assay: ATG_EGR_CIS: Attagene CIS-FACTORIAL HepG2 Assay for human Early Growth Response 1 (EGR1) (AID 2282938)
Details: HepG2 Attagene CIS-FACTORIAL EGR reporter mRNA; actives raise or lower the signal
Method: ATG_CIS is a cell-based, multiplexed-readout assay that uses HepG2, a human liver cell line, with measurements taken at 24 hours after chemical dosing in a 24-well plate.ATG_EGR_CIS is one of 52 assay component(s) measured or calculated from the ATG_CIS assay. It is designed to make measurements of mRNA induction, a form of inducible reporter, as detected with fluorescence intensity signals by Reverse transcription polymerase chain reaction (RT-PCR) and Capillary electrophoresis technology.Data from the assay component ATG_EGR_CIS was analyzed into 1 assay endpoint. This assay endpoint, ATG_EGR_CIS, was analyzed with bidirectional fitting relative to DMSO as the negative control and baseline of activity. Using a type of inducible reporter, measures of mRNA for gain or loss-of-signal activity can be used to understand the reporter gene at the transcription factor-level as they relate to the gene EGR1. Furthermore, this assay endpoint can be referred to as a primary readout, because this assay has produced multiple assay endpoints where this one serves a reporter gene function. To generalize the intended target to other relatable targets, this assay endpoint is annotated to the dna binding intended target family, where the subfamily is zinc finger.
Human liver HepG2 cells are transiently transfected with multiple reporter transcription units (MRTUs) in 6-well plates using FuGene 6 reagent (Roche; 3 ml FuGene/1 mg DNA). The MRTU constructs are regulated by a cis-regulating element (promoter). […] A major difference between the CIS and TRANS system is that in CIS activities of endogenous TFs are measured, whereas the TRANS assay evaluates changes in activities of exogenous, chimeric NR-Gal4 proteins. […] At the end of 24 hour incubation, total RNA was isolated using TriZol reagent (Invitrogen). The isolated RNA is then reverse-transcribed using oligo(dT) primer and Mo-MLV reverse transcriptase (Invitrogen) with DNAse I (Ambion) treatment for 30 min. The one-tenth of the produced cDNA was amplified by PCR using Taq DNA polymerase (Invitrogen) and two reporter sequence-specific primers. The PCR products were fluorescently labeled by primer extension with 6-arboxyfluorescein (6-FAM) 5'-labeled reporter sequence-specific primer (2 min at 95 C, 20 s at 68 C and 10 min at 72 C) and these products were digested with 5U of HpaI (New England Biolabs) for 2h at 37 C. The fragments were purified using Qiaquick PCR columns (Qiagen), analyzed on an ABI 3130xL genetic analyzer (Applied Biosystems) with peak positions identified by using a set of X-rhodamine (ROX)-labeled MapMarker1000 molecular weight standards (BioVentures). The raw capillary electrophoresis data was processed using Attagraph software (Attagene).

Q: For `OC(O)(C(F)C(O)(O)C(F)(F)F)C(F)(F)F`, which outcome is on record?
A: Its outcome is “inactive”.

Q: Which outcome does the source give for `S=P(N1CC1)(N1CC1)N1CC1` here?
A: Its outcome is “inactive”.

Q: With `NC(N)=O` as the molecule, how does the outcome read?
A: The outcome was “inactive”.

Q: For `Cc1nc(-c2ccccn2)ncc1C(=O)Nn1cc(C)c2cc(F)ccc21`, which outcome is on record?
A: The outcome was “inactive”.

Q: For `CCCCCCCCCC`, which outcome is on record?
A: Its outcome is “inactive”.

Q: Which outcome does the source give for `CC1(C)C(=O)N(Cl)C(=O)N1Cl` here?
A: The outcome was “inactive”.

Q: With `CCCCOC(=O)c1ccccc1` as the molecule, how does the outcome read?
A: Its outcome is “inactive”.

Q: Which outcome does the source give for `Cc1cccc(O)c1C` here?
A: Its outcome is “inactive”.

Q: With `O=C(O)c1ccc2c(c1)nc(C(=O)NC1CCN(C3CC3)CC1)n2Cc1cc(-c2ccc(Cl)s2)on1` as the molecule, how does the outcome read?
A: The outcome was “inactive”.

Q: Which outcome does the source give for `O=C(NO)C1(NS(=O)(=O)c2ccc(Oc3ccc(F)cc3)cc2)CCOCC1` here?
A: Its outcome is “inactive”.

Q: With `Cc1nccn1-c1ccc(Sc2cccc(C3(C(N)=O)CCOCC3)c2)cc1` as the molecule, how does the AC50 read?
A: Its AC50 is 4.56 µM (active).

Q: For `OCc1ccccc1`, which outcome is on record?
A: The outcome was “inactive”.

Q: For `NC(=O)N(O)[C@@H]1COc2cc(OCc3ccccc3)ccc21`, which outcome is on record?
A: The outcome was “inactive”.

Q: For `Cc1ncc([C@@H](CCCCCCc2ccc3c(n2)NCCC3)CC(=O)O)cn1`, which outcome is on record?
A: Its outcome is “inactive”.

Q: For `COc1cc2c(c(OC)c1OC)-c1ccc(OC)c(=O)cc1[C@@H](NC(C)=O)CC2`, which outcome is on record?
A: The outcome was “inactive”.

Q: With `CCCCCCCCCCCCCCCCOS(=O)(=O)O` as the molecule, how does the outcome read?
A: The outcome was “inactive”.

Q: For `NC(=O)N1c2ccccc2C=Cc2ccccc21`, which outcome is on record?
A: The outcome was “inactive”.

Q: For `CCc1ccc(O)c(C(C)(C)C)c1`, which outcome is on record?
A: Its outcome is “inactive”.

Q: For `CCCCCOC(C)=O`, which outcome is on record?
A: Its outcome is “inactive”.

Q: Which outcome does the source give for `CCCCCCCCCCCCCCO` here?
A: The outcome was “inactive”.

Q: For `FC(F)(F)C(F)(F)C(F)(F)C(F)(F)C(F)(F)C(F)(F)I`, which outcome is on record?
A: The outcome was “inactive”.

Q: With `NCC(F)(F)C(F)(F)C(F)(F)C(F)(F)F` as the molecule, how does the outcome read?
A: Its outcome is “inactive”.

Q: Which AC50 does the source give for `CCN(CC)C(=S)SSC(=S)N(CC)CC` here?
A: Its AC50 is 125 µM (active).

Q: Which outcome does the source give for `OCCNCCO` here?
A: Its outcome is “inactive”.

Q: For `CC(=O)c1ccccc1`, which outcome is on record?
A: The outcome was “inactive”.

Q: Which outcome does the source give for `O=C(O)CO` here?
A: The outcome was “inactive”.

Q: With `Cc1ccc(S(=O)(=O)NC(=O)NN2CCCCCC2)cc1` as the molecule, how does the outcome read?
A: The outcome was “inactive”.

Q: Which outcome does the source give for `CCCCC(CC)C(=O)OCCOCCOCCOC(=O)C(CC)CCCC` (stereo not given) here?
A: The outcome was “inactive”.

Q: Which outcome does the source give for `CC(C)CCCCCCOC(=O)C1CCCCC1C(=O)OCCCCCCC(C)C` (stereo not given) here?
A: The outcome was “inactive”.

Q: With `CCCCCCCCN(C)C` as the molecule, how does the outcome read?
A: The outcome was “inactive”.

Q: With `O=S(=O)(O)c1ccc(N=Nc2c(O)ccc3cc(S(=O)(=O)O)ccc23)cc1` as the molecule, how does the outcome read?
A: Its outcome is “inactive”.

Q: With `c1ccc2c(c1)-c1cccc3c1c-2cc1ccccc13` as the molecule, how does the outcome read?
A: Its outcome is “inactive”.

Q: With `CCCCCCOC(=O)CC(CC(=O)OCCCCCC)(OC(=O)CCC)C(=O)OCCCCCC` as the molecule, how does the outcome read?
A: The outcome was “inactive”.

Q: Which outcome does the source give for `CCOc1ccc2[nH]cc(C(=O)NCc3ccccc3)c(=O)c2n1` here?
A: The outcome was “inactive”.

Q: For `c1ccc2cc3ccccc3cc2c1`, which outcome is on record?
A: The outcome was “inactive”.

Q: Which outcome does the source give for `CCCCN1C(=O)[C@@H]([C@H](O)C2CCCCC2)NC(=O)C12CCN(Cc1ccc(Oc3ccc(C(=O)O)cc3)cc1)CC2` here?
A: Its outcome is “inactive”.

Q: With `COc1cc(C(C)C)c2c(c1)S(=O)(=O)N(COc1cc(=O)n3cccc(OCCN4CCCCC4)c3n1)C2=O` as the molecule, how does the AC50 read?
A: The AC50 was 2.75 µM (active).

Q: For `NC(=O)NN=Cc1ccc([N+](=O)[O-])o1`, which outcome is on record?
A: Its outcome is “inactive”.

Q: For `C=CN1CCCC1=O`, which outcome is on record?
A: The outcome was “inactive”.

Q: Which outcome does the source give for `CC(C)CC(C)O` (stereo not given) here?
A: The outcome was “inactive”.
